# Measured values published in article PMC7862700, “An all-to-all approach to the identification of sequence-specific readers for epigenetic DNA modifications on cytosine”.
# Legend:
# Assay in all cases: DAPPL (digital affinity profiling via proximity ligation, sequencing); 10 mM Tris-HCl pH 7.5, 50 mM NaCl, 1 mM DTT, 4% glycerol, room temperature, 30 min; GST-TFs on glutathione beads, 16-mer random dsDNA library, 0.1% formaldehyde crosslink after washing; high values mean tight binding
# Settings in all cases: protein: recombinant; tags: N-terminal GST; dsDNA, one strand shown
# FLI1 = target: T1, FLI1 (Homo sapiens, UniProt Q01543 1-452)
# T1 sequence: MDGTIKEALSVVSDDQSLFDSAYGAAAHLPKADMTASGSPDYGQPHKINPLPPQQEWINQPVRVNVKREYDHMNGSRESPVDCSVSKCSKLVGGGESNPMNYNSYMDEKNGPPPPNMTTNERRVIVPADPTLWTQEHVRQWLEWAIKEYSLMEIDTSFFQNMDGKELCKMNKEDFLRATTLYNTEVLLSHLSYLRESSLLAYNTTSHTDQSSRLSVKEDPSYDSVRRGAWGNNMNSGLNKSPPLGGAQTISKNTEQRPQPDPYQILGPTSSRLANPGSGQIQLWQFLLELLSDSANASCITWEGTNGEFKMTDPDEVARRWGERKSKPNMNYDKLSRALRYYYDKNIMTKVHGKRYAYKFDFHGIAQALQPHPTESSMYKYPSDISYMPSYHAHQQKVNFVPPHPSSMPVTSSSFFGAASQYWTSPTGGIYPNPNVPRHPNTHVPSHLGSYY
# Outline: (§1)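 A tag-only sample was pooled with DNA-barcoded human transcription factors that had been expressed in yeast as GST fusions and captured on glutathione beads. The pools were incubated for 30 min at room temperature with 200 nmole of a random double-stranded 16-mer DNA library in Tris/NaCl/DTT/glycerol buffer, then washed, crosslinked with 0.1% formaldehyde, proximity-ligated (BsaI/T4 ligase, 1 h, 37 °C), PCR-amplified and sequenced on an Illumina NextSeq500. Binding signal is each hexamer's read frequency for a factor divided by its frequency for the tag-only sample.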
# ELK1 = target: T2, ELK1 (Homo sapiens, UniProt P19419 1-428)
# T2 sequence: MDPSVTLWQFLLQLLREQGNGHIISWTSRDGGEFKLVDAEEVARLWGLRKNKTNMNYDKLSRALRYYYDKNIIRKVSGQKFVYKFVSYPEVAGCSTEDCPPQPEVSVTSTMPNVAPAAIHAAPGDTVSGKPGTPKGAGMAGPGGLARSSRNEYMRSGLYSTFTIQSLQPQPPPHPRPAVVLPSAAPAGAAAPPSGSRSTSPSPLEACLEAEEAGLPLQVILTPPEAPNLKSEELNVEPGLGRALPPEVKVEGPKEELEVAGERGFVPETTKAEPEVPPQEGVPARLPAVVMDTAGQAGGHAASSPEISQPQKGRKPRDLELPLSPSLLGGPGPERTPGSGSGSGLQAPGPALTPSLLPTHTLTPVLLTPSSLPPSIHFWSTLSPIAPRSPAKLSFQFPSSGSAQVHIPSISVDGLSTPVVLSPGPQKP
# Outline: as §1
# GABPA = target: T3, GABPA (Homo sapiens, UniProt Q06546 1-454)
# T3 sequence: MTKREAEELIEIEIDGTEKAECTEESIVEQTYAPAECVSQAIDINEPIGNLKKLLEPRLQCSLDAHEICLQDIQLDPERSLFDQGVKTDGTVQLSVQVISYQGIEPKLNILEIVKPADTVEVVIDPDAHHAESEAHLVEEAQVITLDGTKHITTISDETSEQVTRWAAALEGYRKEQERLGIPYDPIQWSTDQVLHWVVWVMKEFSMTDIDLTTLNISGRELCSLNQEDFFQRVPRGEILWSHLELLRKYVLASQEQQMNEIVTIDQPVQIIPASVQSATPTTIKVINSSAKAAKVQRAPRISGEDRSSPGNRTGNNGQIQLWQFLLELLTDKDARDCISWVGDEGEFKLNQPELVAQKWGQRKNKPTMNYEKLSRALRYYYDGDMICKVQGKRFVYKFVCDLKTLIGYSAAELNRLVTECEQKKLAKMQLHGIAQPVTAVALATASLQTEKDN
# Outline: as §1
# ERG = target: T4, ERG (Homo sapiens, UniProt P11308 1-479)
# T4 sequence: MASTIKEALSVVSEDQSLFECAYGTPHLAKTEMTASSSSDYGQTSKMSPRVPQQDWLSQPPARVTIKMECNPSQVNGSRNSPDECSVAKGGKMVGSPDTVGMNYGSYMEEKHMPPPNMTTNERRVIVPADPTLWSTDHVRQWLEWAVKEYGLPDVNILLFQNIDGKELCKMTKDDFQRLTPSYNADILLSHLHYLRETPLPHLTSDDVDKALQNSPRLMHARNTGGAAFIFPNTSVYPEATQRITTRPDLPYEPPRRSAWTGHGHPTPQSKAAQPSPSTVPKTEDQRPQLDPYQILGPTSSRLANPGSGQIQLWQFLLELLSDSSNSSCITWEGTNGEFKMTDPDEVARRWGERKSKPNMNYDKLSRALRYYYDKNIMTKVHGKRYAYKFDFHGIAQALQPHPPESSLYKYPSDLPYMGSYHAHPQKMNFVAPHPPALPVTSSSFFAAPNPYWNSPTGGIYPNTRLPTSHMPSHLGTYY
# Outline: as §1
# ELF1 = ELF1 (Homo sapiens, UniProt P32519 1-619)
# Outline: as §1
# EHF = target: T5, EHF (Homo sapiens, UniProt Q9NZC4 1-300)
# T5 sequence: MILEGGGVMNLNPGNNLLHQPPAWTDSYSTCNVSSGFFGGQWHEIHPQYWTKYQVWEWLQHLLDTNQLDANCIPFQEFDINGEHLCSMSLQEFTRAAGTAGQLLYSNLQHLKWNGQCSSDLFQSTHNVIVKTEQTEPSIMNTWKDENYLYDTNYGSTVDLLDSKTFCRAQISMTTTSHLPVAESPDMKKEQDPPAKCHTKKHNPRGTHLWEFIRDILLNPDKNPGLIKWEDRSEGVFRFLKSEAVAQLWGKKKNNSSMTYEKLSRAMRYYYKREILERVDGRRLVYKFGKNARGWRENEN
# Outline: as §1
# SPI1 = SPI1 (Homo sapiens, UniProt P17947 1-270)
# Outline: as §1
# SPIB = SPIB (Homo sapiens, UniProt Q01892 1-262)
# Outline: as §1
# ELK3 = target: T6, ELK3 (Homo sapiens, UniProt P41970 1-407)
# T6 sequence: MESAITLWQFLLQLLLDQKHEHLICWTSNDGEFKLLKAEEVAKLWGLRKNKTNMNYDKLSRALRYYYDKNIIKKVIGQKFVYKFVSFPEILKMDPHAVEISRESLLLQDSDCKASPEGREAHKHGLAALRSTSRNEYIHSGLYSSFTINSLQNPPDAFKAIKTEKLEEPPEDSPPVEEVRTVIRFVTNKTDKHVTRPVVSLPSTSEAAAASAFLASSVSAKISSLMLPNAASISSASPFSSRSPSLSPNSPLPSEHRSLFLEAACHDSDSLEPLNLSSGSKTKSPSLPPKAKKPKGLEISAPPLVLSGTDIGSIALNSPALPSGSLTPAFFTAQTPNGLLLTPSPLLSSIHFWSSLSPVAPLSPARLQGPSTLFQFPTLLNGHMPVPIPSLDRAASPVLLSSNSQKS
# Outline: as §1
# Chain of ELF1 (P32519 whole entry): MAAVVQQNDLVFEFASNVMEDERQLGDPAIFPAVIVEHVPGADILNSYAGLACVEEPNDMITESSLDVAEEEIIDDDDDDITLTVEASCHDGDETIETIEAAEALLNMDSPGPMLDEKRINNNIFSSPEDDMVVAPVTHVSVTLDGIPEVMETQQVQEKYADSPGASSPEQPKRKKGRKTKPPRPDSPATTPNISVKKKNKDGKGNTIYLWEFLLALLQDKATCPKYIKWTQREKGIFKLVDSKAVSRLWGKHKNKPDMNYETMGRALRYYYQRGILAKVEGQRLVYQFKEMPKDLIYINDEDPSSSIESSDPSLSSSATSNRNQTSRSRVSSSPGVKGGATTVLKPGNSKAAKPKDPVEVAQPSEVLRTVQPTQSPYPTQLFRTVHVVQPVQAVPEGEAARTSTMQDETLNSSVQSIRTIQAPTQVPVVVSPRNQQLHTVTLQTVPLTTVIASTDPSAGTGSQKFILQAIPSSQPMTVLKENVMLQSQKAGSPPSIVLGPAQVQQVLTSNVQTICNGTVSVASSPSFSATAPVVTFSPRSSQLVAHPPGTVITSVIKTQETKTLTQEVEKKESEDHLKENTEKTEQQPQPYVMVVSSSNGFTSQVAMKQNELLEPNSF
# Chain of SPIB (Q01892 whole entry): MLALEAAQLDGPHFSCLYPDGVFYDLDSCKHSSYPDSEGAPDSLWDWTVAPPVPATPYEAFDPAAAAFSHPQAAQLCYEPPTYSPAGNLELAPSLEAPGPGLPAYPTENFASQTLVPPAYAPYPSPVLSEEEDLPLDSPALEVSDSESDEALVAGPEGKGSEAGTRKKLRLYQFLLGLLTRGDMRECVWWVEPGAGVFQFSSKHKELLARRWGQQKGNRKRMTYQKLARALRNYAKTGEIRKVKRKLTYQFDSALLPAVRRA
sequence,measurement,setting,value
TTATCC,binding signal,FLI1,"1.47 fold enrichment (6-mer frequency, TF over GST control)"
same,binding signal,ELK1,"1.39 fold enrichment (6-mer frequency, TF over GST control)"
same,binding signal,GABPA,"1.37 fold enrichment (6-mer frequency, TF over GST control)"
same,binding signal,ERG,"1.43 fold enrichment (6-mer frequency, TF over GST control)"
same,binding signal,ELF1,"1.31 fold enrichment (6-mer frequency, TF over GST control)"
same,binding signal,EHF,"1.52 fold enrichment (6-mer frequency, TF over GST control)"
same,binding signal,SPI1,"1.41 fold enrichment (6-mer frequency, TF over GST control)"
same,binding signal,SPIB,"1.54 fold enrichment (6-mer frequency, TF over GST control)"
same,binding signal,ELK3,"1.5 fold enrichment (6-mer frequency, TF over GST control)"
